Compounds without any hit were thinned out: in the full panel of roughly 83,000, 20% have a hit.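 Negative percent growth values reflect cell death: -40 means 40% of the cells present at the start died, and -100 means all died.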 Values without a mark were called inactive. Calls of active or inactive are those of the source. Rule for the calls: active = growth percent below 10; inactive = the rest.

Holding throughout (assay): NCI-60 one-dose screen, 48 h (100 = growth as untreated, 0 = no growth, -100 = all killed)
Holding throughout (details): 10 µM unless noted

Assay [1] concerns NCI-H23 lung.
Assay [2] deals with NCI-H226 lung.
For assay [3], the system named is NCI-H322M lung.
For assay [4], the system named is HOP-62 NSCLC.
In assay [5] the test system is NCI-H460 lung.
Assay [6] concerns HOP-92 NSCLC.
Assay [7] deals with NCI-H522 lung.
The test system of assay [8] is A549/ATCC NSCLC.
Assay [9] concerns 786-0 renal.
Assay [10] deals with COLO 205 colon.
For assay [11], the system named is DU-145 prostate.
The test system of assay [12] is K-562 leukemia.
Assay [13] has as its system MALME-3M melanoma.
The subject of assay [14] is MDA-MB-231 breast.
The subject of assay [15] is RXF 393 renal.
Assay [16] has as its system SF-268 CNS.
Assay [17] relates to SF-295 CNS.
Assay [18] relates to SF-539 CNS.
In assay [19] the test system is UACC-257 melanoma.
The subject of assay [20] is M14 melanoma.

Regarding `CCOC(=O)c1c(C)nc2c(c1N)C(=O)C(=O)N2CCc1ccc(OC)c(OC)c1`, the growth in [1] was 67%; in assay [2] it was 74%; in assay [3], 109%; in assay [4], 58.9%; in assay [5] it was 88.2%; in [6], 81.8%. The growth in [7] is 31.9%; in assay [8] it was 66%; in assay [9], 82.9%; in assay [10], 99.3%; in [11] it was 89.7%; in assay [12] it was 25.6%. Further, the growth in assay [13] is 79.1%; in assay [14], 80.4%; in assay [15], 83.8%; in assay [16], 78.7%; in assay [17] it was 63.3%; in assay [18], 70%. For the same compound, the results for the growth in assay [19] and in assay [20] were 46.8% and 70.6%, respectively.
As to `CCCCC1=C(Br)C(=O)c2ncccc2C1=O`, the growth is 95% in [1]; 97.8% in [2]; 100% in [3]; 91.3% in assay [4]; 105% in assay [5]; 46.2% in assay [6]. The growth is 74.3% in assay [7]; 94.8% in [8]; 93.3% in [9]; -6.16% (active) in [10]; 103% in assay [11]; 30.2% in assay [12]. Moreover, the growth is 101% in assay [13]; 77.6% in assay [14]; 98.3% in assay [15]; 95.5% in assay [16]; 106% in [17]; 94.5% in assay [18]. The growth in assay [19] was 92.6%; in [20], 98.2%.
As to `COc1cccc(-c2cc(-c3ccc(Nc4nc(Nc5ccc(Cl)cc5)nc(Nc5ccc(Cl)cc5)n4)cc3)nc(N)c2C#N)c1`, the growth in assay [1] was 37.9%; in assay [2], 10.5%; in assay [3], 99.9%; in assay [4], 95%; in [5], 69%; in [6] it was -85.7% (active). For the same compound, the growth in assay [7] is 87.4%; in assay [8], 43%; in assay [9], 59.2%; in [10], -30.4% (active); in [11], 56.3%; in [12] it was 41.5%. Moreover, the growth in assay [13] is -52.9% (active); in [14] it was -14.1% (active); in assay [15], -48.7% (active); in assay [16] it was 71%; in [17] it was 83.2%; in assay [18], 6.72% (active). For the same compound, the results for the growth in assay [19] and in assay [20] were 16.3% and 15.6%, respectively.
As for `Cn1ccnc1C(=O)/C=C/c1ccc(CC(=O)Nc2cc(F)c(F)c(F)c2)cc1`, the growth in [1] was 8.11% (active); in assay [2], 58.1%; in [3], 21.1%; in assay [4], 11.8%; in assay [5] it was 5.19% (active); in assay [6], 69.4%. For the same compound, the growth was 12.3% in [7]; 28.6% in assay [8]; 6.02% (active) in [9]; 24% in assay [10]; 3% (active) in [11]; 12.6% in assay [12]. In addition, the growth in assay [13] is 83.2%; in assay [14] it was 6.11% (active); in assay [15] it was -15.6% (active); in [16], 15.5%; in assay [17] it was 51.5%; in assay [18], -19.5% (active). In addition, the values for the growth in assay [19] and in [20] were 80.2% and 62.7%, respectively.
Turning to `CN(C)C(=O)OCc1ccc2c(Cl)cc(Cl)c(O)c2n1`, the growth in assay [1] was 51.2%; in [2], 68.3%; in assay [3] it was 53.8%; in assay [4] it was 27.3%; in assay [5], 31.3%; in assay [6], 58.8%. The growth in assay [7] was 65.1%; in assay [8] it was 25%; in [9], 48.7%; in assay [10] it was 104%; in [11], 39.7%; in [12], 20%. The growth is 46% in [13]; 54.6% in assay [14]; 67.6% in [15]; 25.8% in assay [16]; 34.5% in assay [17]; 26.1% in [18]. For the same compound, the growth was 48.5% in assay [19] and 12.6% in [20].
As to `O=c1n(C2OC(CO)C(O)C2O)ccc2nccn12` (stereo not given), the growth in [1] was 113%; in assay [2], 110%; in [3], 114%; in assay [4], 127%; in assay [5] it was 99.9%; in assay [6] it was 105%. Also, the growth in assay [7] is 116%; in assay [8], 96%; in [9] it was 103%; in assay [10] it was 126%; in [11], 107%; in assay [12], 102%. The growth was 112% in assay [13]; 117% in assay [14]; 162% in assay [15]; 107% in [16]; 108% in [17]; 112% in [18]. Also, the results for the growth in assay [19] and in assay [20] were 100% and 105%, respectively.
As to `O=C(O)COc1ccc(F)cc1`, the growth in assay [1] is 96.8%; in assay [2], 105%; in assay [3], 99.6%; in assay [4], 98.7%; in assay [5], 113%; in [6], 102%. For the same compound, the growth is 93.8% in [7]; 99.6% in assay [8]; 102% in [9]; 116% in [10]; 109% in assay [11]; 97.1% in [12]. Besides, the growth in assay [13] was 107%; in assay [14] it was 100%; in assay [15], 107%; in assay [16], 93.6%; in [17], 102%; in [18], 96.9%. For the same compound, the figures for the growth in assay [19] and in assay [20] were 102% and 109%, respectively.

The values above are taken from PubChem BioAssay (NCI).
